# Source: PubChem BioAssay (NCATS)
# “And” between values parts separate entries of the source, which are not always exact repeats. Equal values may be shown once. Results filed as inconclusive are left out. Entries that show only a call come without a potency. The source made the active and inactive calls. Unless noted, the call rests on the fitted dose curve; in most records, active means well fitted curve in the direction sought with a large enough effect; inconclusive means small, poorly fitted or top-dose-only effect, or another doubt; inactive means no such curve, though single readings can be large; an effect the other way counts as inactive or inconclusive.
# Key:
# [1] = target: Glutathione peroxidase 1 (Homo sapiens) (UniProt P07203); assay: Primary qHTS Assay for Inhibitors of Recombinant Selenoprotein Glutathione Peroxidase 1 (GPX1) (AID 1845191); further: nearly all actives have a fitted effect of over 65% in size
# Sequence of Glutathione peroxidase 1 (Homo sapiens) (P07203 whole entry, looked up): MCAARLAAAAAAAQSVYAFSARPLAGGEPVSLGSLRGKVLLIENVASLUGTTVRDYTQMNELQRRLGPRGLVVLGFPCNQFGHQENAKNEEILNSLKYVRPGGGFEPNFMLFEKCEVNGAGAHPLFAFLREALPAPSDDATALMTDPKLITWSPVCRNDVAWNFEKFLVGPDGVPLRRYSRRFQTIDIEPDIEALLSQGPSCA
# Method in brief: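 GR-coupled readout: NADPH consumption tracked by fluorescence, ex 340/em 450 nm, at t=0 and after 15 min at RT. Final mix 10 nM GPX1, 1 mM GSH, 0.5 mM CHP, 0.5 mM NADPH, 100 nM GR, 0.01% BSA, following 30 min enzyme–compound preincubation.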
# [2] = target: Phospholipid hydroperoxide glutathione peroxidase GPX4 (Homo sapiens) (UniProt P36969); assay: Primary qHTS Assay for Inhibitors of Recombinant Selenoprotein Glutathione Peroxidase 4 (GPX4) (AID 1845192); further: nearly all actives have a fitted effect of over 65% in size; further: potency means the concentration at half of the fitted maximal effect
# Sequence of Phospholipid hydroperoxide glutathione peroxidase GPX4 (Homo sapiens) (P36969 whole entry, looked up): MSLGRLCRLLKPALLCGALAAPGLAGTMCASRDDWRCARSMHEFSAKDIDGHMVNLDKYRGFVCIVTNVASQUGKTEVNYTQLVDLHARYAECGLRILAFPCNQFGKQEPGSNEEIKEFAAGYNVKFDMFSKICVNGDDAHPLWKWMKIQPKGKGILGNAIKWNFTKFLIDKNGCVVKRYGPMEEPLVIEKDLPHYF
# Method in brief: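 Steps: GPX4 plus compound, 30 min RT; add GR/GSH/NADPH master mix; start with cumene hydroperoxide; read 340/450 nm fluorescence at 0 and 15 min. Finals were 200 nM GPX4, 1 mM GSH, 0.5 mM CHP, 0.5 mM NADPH, 100 nM GR.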
# [3] = NCATS anti-infectives library activity on HEK293 viability as a counter-qHTS vs the C. elegans viability qHTS (AID 1745854)
# Method in brief: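 CellTiter-Glo luminescence, read on a CCD imager, scored viability of HEK293 cells after 24 hr compound exposure at 37C. Library tested in several concentrations, 1:5 steps, up to 41.7 uM; digitonin served as control.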
# [4] = Viability counterscreen for antagonist of constitutive androstane receptor (CAR) against the NCATS DSHEA and TCM libraries (AID 1794837);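 further: compound exposure lasted 24 h before viability reading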
# Method in brief: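 HepG2-CYP2B6-hCAR cells (2,500/well) were allowed to attach for 5 h, then exposed to compounds with 48 uM CITCO for 24 h at 37C. Viability was read by CellTiter-Fluor fluorescence after 1 h.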
# [5] = Viability counterscreen for agonist of constitutive androstane receptor (CAR) against the NCATS DSHEA and TCM libraries (AID 1794838)
# Method in brief: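 HepG2-CYP2B6-hCAR cells (2,500/well) attached 5 h, then got compounds plus 0.75 uM PK11195 final. After 24 h at 37C, viability read by CellTiter-Fluor fluorescence (Ex/Em 405/540 nm).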
# [6] = target: Nuclear receptor subfamily 1 group I member 3 (Homo sapiens) (UniProt Q14994); assay: Primary qHTS for agonist of constitutive androstane receptor (CAR) against the NCATS DSHEA and TCM libraries (AID 1794839);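 further: HepG2 cells expressing human CAR with a CYP2B6 reporter plus PK11195 antagonist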
# Sequence of Nuclear receptor subfamily 1 group I member 3 (Homo sapiens) (Q14994 whole entry, looked up): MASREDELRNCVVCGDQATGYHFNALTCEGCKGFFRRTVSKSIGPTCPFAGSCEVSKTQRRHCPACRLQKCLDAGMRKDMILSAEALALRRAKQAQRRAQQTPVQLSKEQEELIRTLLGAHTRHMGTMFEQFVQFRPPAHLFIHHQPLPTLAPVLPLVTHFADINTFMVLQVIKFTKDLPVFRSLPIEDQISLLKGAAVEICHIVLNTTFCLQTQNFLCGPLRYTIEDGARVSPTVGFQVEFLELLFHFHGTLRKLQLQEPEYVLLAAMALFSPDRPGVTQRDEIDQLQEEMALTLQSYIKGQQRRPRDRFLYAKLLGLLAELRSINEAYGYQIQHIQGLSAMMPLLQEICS
# Method in brief: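 HepG2-CYP2B6-hCAR cells (2,500/well) were attached for 5 h, then treated for 24 h at 37 °C with compounds plus 0.75 µM PK11195. Luciferase luminescence (ONE-Glo) was read, with CellTiter-Fluor viability (Ex/Em 405/540 nm).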
# [7] = HepG2 viability counterscreen (readout 2: ATP content) against the NCATS DSHEA and TCM libraries (AID 1794840);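 further: HepG2 cells exposed to substances for about 24 h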
# Method in brief: (§1)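 HepG2 cells (1,000 cells/well) attached ~4 h, then treated ~24 h at 37C with substances. Protease activity read by GF-AFC (25 uM final, 30 min, Ex/Em 380/510 nm); ATP content then by CellTiter-Glo luminescence.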
# [8] = HepG2 viability counterscreen (readout 1: protease activity) against the NCATS DSHEA and TCM libraries (AID 1794841);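 further: cells exposed to compounds for about 24 h before the protease read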
# Method in brief: as §1
# [9] = Primary qHTS for inhibitors of nuclear receptor binding SET domain protein 2 (NSD2) in an RCH-ACV wild type WT cells (2C) (AID 1645877); further: nearly all actives have a fitted effect of over 70% in size; further: potency means the concentration at half of the fitted maximal effect
# [10] = Primary qHTS for inhibitors of nuclear receptor binding SET domain protein 2 (NSD2) in an isogenic RCH-ACV NSD2 p.E1099K mutant (9B) (AID 1645876); further: nearly all actives have a fitted effect of over 70% in size; further: potency means the concentration at half of the fitted maximal effect
# [11] = target: Luciferin 4-monooxygenase (Photinus pyralis) (UniProt P08659); assay: Primary firefly luciferase (FLuc) qHTS assay for identification of artifact compounds. (AID 1845220); further: nearly all actives have a fitted effect of over 60% in size
# Method in brief: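 Enzymatic FLuc inhibition assay: compounds pre-exposed to luciferin/ATP (10 uM each) for 15 min, then purified P. pyralis enzyme at 10 nM added. Read-out: luminescence at 5 min.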
# [12] = Primary fluorescence-based thiol-reactive (MSTI) qHTS assay for identification of artifact compounds. (AID 1845221);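 further: thiol-reactive compounds lower the probe fluorescence signal; nearly all actives have a fitted effect of over 65% in size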
# Method in brief: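 Thiol-reactive compounds detected by quenching of 4 uM MSTI fluorescence (525/598 nm) after 1 h room-temperature dark incubation in PBS pH 7.4, 2% DMSO. qHTS titration; percent inhibition Hill-fitted against Acetyl-MSTI/MSTI controls.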
# [13] = target: Catechol O-methyltransferase (Homo sapiens) (UniProt P21964); assay: Confirmatory Screen for Target Class Profiling of Small Molecule Inhibitors of Methyltransferases (AID 1745852; calls by dose curve; further: potency means the concentration at half of the fitted maximal effect); settings: MTase-Glo luminescence, SAH detection, recombinant enzyme; measured here: COMT max response; stronger effect = lower value
# Sequence of Catechol O-methyltransferase (Homo sapiens) (P21964 whole entry, looked up): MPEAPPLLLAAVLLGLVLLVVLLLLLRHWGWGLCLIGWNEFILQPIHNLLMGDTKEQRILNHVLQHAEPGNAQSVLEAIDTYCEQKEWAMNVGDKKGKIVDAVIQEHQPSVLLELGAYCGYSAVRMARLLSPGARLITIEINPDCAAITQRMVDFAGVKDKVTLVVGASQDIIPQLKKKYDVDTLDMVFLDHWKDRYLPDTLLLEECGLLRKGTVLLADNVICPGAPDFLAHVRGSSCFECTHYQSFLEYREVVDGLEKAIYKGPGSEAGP
# [14] = target: Guanidinoacetate N-methyltransferase (Homo sapiens) (UniProt Q14353); assay: as above; settings: activity change, negative = inhibition: at 57.3 µM (top of the series)
# [15] = target: Nicotinamide N-methyltransferase (Homo sapiens) (UniProt P40261); assay: as above; settings: MTase-Glo luminescence, SAH detection, recombinant enzyme; measured here: NNMT max response; stronger effect = lower value
# Sequence of Nicotinamide N-methyltransferase (Homo sapiens) (P40261 whole entry, looked up): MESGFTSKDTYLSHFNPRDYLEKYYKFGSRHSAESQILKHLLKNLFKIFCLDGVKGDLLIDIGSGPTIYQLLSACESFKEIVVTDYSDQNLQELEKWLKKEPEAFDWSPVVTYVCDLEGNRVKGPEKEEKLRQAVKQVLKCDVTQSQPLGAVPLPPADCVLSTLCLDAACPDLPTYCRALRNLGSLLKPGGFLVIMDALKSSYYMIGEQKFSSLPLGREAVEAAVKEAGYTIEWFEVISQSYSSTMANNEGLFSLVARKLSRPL
# [16] = target: Phenylethanolamine N-methyltransferase (Homo sapiens) (UniProt P11086); assay: as above; settings: MTase-Glo luminescence, SAH detection, recombinant enzyme; measured here: PNMT max response; stronger effect = lower value
# Sequence of Phenylethanolamine N-methyltransferase (Homo sapiens) (P11086 whole entry, looked up): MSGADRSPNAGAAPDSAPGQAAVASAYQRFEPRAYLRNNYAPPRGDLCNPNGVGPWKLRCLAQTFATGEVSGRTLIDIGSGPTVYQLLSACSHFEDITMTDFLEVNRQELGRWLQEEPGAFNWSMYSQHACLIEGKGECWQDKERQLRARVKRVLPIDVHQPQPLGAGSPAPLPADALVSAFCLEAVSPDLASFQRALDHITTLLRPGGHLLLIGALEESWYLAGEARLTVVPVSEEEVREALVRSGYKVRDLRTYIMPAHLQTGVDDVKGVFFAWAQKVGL
compound,measurement,setting,value
Cn1cc(C2=C(c3c4n(c5ccccc35)CCC(CN)C4)C(=O)NC2=O)c2ccccc21 (stereo not given),outcome,[1],inactive [at 9.52 µM]
same,"activity change, negative = inhibition",[2],-6.23% [at 9.73 µM] (inactive)
O=c1[nH]c(=O)n([C@H]2C[C@@H](O)[C@@H](CO)O2)cc1C=CBr,Potency,[3],inactive
C[C@@]12C[C@@]3(O)O[C@@H](O1)[C@]1(COC(=O)c4ccccc4)[C@@H]3C[C@@]12O[C@@H]1O[C@H](CO)[C@@H](O)[C@H](O)[C@@H]1O,outcome,[4],inactive
same,outcome,[5],inactive
same,outcome,[6],inactive
same,outcome,[7],inactive
same,outcome,[8],inactive
CCN(C(=O)c1c(O)c2c(Cl)cccc2n(C)c1=O)c1ccccc1,Potency,[9],inactive
same,Potency,[1],inactive
same,Potency,[2],inactive
c1cc(CN2CCCNCCNCCCNCC2)ccc1CN1CCCNCCNCCCNCC1,Potency,[9],inactive
same,Potency,[3],inactive
same,Potency,[1],inactive
same,Potency,[2],inactive
O=C1c2c(O)cccc2[C@@H]([C@@H]2O[C@H](CO)[C@@H](O)[C@H](O)[C@H]2O)c2cc(CO)cc(O)c21,outcome,[4],inactive
same,outcome,[5],inactive
same,outcome,[6],inactive
same,outcome,[7],inactive
same,outcome,[8],inactive
COc1cccc2c1C(=O)c1c(O)c3c(c(O)c1C2=O)C[C@@](O)(C(=O)CO)C[C@@H]3O[C@H]1C[C@H](N)[C@@H](O)[C@H](C)O1,Potency,[10],66.1 nM (active)
same,Potency,[1],inactive
same,Potency,[2],inactive
COc1cc2ncnc(Nc3cccc(Br)c3)c2cc1OC,Potency,[1],inactive
same,Potency,[2],inactive
Nc1nc(=O)n([C@H]2C[C@H](O)[C@@H](CO)O2)cc1F,Potency,[10],11.8 nM (active)
same,Potency,[1],inactive
same,Potency,[2],inactive
Oc1ccc(-c2ccc(-c3cc(Nc4cccc(CNC5CC5)c4)n[nH]3)cc2)c(O)c1,Potency,[10],1480 nM (active)
same,Potency,[1],inactive
same,Potency,[2],inactive
Nc1ccn(C[C@@H](CO)OCP(=O)(O)O)c(=O)n1,"activity change, negative = cytotoxicity",[3],2.29% [at 8.35 µM] (inactive)
same,"activity, negative = inhibition",[1],-28.5% [at 0.4 µM] (inactive) and -6.08% [at 9.52 µM] (inactive)
same,"activity change, negative = inhibition",[2],4.75% [at 0.409 µM] (inactive) and -14.5% [at 9.73 µM] (inactive)
C[C@H]1[C@@H](OC(=O)CCC(=O)O)O[C@@H]2O[C@@]3(C)CC[C@@H]4[C@H](C)CC[C@@H]1[C@@]24OO3,Potency,[10],1860 nM (active)
same,Potency,[1],inactive
same,Potency,[2],inactive
same,Potency,[11],inactive
same,Potency,[12],inactive
NC[C@H]1O[C@H](O[C@H]2[C@@H](O)[C@@H](O[C@H]3O[C@H](CO)[C@@H](O)[C@H](N)[C@@H]3O)[C@H](N)C[C@@H]2N)[C@H](N)C[C@H]1O,outcome,[1],inactive [at 9.52 µM]
same,"activity change, negative = inhibition",[2],-9.51% [at 9.73 µM] (inactive)
C[C@H](NCc1ccc(OCc2cccc(F)c2)cc1)C(N)=O,Potency,[3],inactive
same,Potency,[1],inactive
same,Potency,[2],inactive
O=C(Nc1cccc(Nc2ncc(Br)c(NCCc3cnc[nH]3)n2)c1)N1CCCC1,Potency,[10],934 nM (active)
same,Potency,[2],inactive
CC(=O)OC[C@@H]1O[C@@H](n2ccc(=O)[nH]c2=O)[C@H](OC(C)=O)[C@H]1OC(C)=O,Potency,[10],inactive
same,Potency,[1],inactive
same,Potency,[2],inactive
NC(=O)N1CCC(CC(=O)N2CCC([C@H]3c4ncc(Br)cc4CCc4cc(Cl)cc(Br)c43)CC2)CC1,Potency,[10],14800 nM (active)
same,Potency,[1],inactive
same,Potency,[2],inactive
CC(C=CC=C(C)C=CC1=C(C)CCCC1(C)C)=CC=CC=C(C)C=CC=C(C)C=CC1=C(C)CCCC1(C)C,outcome,[1],inactive [at 0.4 µM]
same,outcome,[2],inactive [at 0.409 µM]
COc1ccc(C(C)=O)c(O)c1,outcome,[4],inactive
same,outcome,[5],inactive
same,outcome,[6],inactive
same,outcome,[7],inactive
same,outcome,[8],inactive
CN(CC(=O)N(Cc1ccc(C2CCCCC2)cc1)c1ccc(C(=O)O)c(O)c1)S(=O)(=O)c1c(F)c(F)c(F)c(F)c1F,Potency,[1],inactive
same,Potency,[2],11.4 µM (active)
C[N+]1(C)[C@@H]2C[C@@H](OC(=O)C(O)(c3cccs3)c3cccs3)C[C@H]1[C@@H]1O[C@@H]12,Potency,[1],inactive
same,Potency,[2],inactive
same,Potency,[11],inactive
same,Potency,[12],inactive
O=c1ccn([C@@H]2O[C@H](CO)[C@H](O)[C@@H]2F)c(=O)[nH]1,Potency,[1],inactive
same,Potency,[2],inactive
COC(=O)C1C2CC3c4[nH]c5cc(OC)ccc5c4CCN3CC2CC(OC(=O)c2cc(OC)c(OC)c(OC)c2)C1OC (stereo not given),Potency,[1],inactive
CC(Cc1ccc(O)c(O)c1)(NN)C(=O)O (stereo not given),Potency,[9],29.5 µM (active)
same,Potency,[1],inactive
same,Potency,[2],inactive
COc1cc2c(cc1OC)[C@@H]1C(=O)c3ccc4c(c3O[C@@H]1CO2)C=CC(C)(C)O4,Potency,[10],16.4 µM (active) and 1.86 µM (active)
same,Potency,[1],inactive
same,Potency,[2],inactive
Nc1cccc2c1C(=O)N(C1CCC(=O)NC1=O)C2=O (stereo not given),Potency,[1],inactive
same,Potency,[2],inactive
COc1ccc(Nc2nccc(NCCO)n2)cc1,Potency,[1],inactive
same,Potency,[2],inactive
C=C[C@@H]1CN2CCC1C[C@H]2[C@H](O)c1ccnc2ccc(OC)cc12 (stereo not given in full),Potency,[1],inactive
same,Potency,[2],inactive
COc1cc2c(Nc3ccc(Cl)c(Cl)c3F)ncnc2cc1OCC1C[C@@H]2CN(C)C[C@H]2C1,activity,[13],-71.6%
same,Potency,[14],21.5 µM (active)
same,activity,[15],-56.2%
same,activity,[16],-68.7%
C[C@H](O)[C@@H]1C(=O)N2C(C(=O)O)=C(S[C@@H]3CN[C@H](CNS(N)(=O)=O)C3)[C@@H](C)[C@@H]12,Potency,[10],inactive
same,Potency,[2],inactive
same,Potency,[11],inactive
COc1cc(C[C@@H](CO)[C@H](CO)Cc2ccc(O)c(OC)c2)ccc1O,Potency,[10],inactive
same,Potency,[1],inactive
same,Potency,[2],inactive
